# HGIII-sPLA2 inh: Inhibits HGIII-sPLA2 liposome hydrolysis, primary screen. 0.56% of 370,000 active. inhibition, % at 12.2 µM. Q9NZ20. AID 743126. QFRET BODIPY PC-A2 liposome hydrolysis, fluorescence;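 active means inhibition above mean plus 3 SD of compounds lying within the high and low control bounds, cut at about 19% in these data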
# Target sequence (Q9NZ20 whole entry, looked up): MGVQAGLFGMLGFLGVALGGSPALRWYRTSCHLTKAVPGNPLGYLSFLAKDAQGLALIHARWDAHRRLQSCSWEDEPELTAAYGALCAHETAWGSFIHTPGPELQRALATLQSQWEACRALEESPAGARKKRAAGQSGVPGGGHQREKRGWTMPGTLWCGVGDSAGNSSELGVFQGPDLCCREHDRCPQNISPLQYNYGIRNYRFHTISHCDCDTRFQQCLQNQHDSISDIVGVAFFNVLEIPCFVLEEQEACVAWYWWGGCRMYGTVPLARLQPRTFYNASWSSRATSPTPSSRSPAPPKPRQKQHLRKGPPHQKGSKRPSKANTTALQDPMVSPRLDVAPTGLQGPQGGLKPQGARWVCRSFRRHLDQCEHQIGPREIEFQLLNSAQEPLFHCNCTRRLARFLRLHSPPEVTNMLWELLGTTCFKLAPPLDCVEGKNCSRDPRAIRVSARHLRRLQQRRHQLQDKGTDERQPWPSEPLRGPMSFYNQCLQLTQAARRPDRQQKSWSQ
# Efflux pump inh: blocks antifungal efflux pumps in multiplex yeast assay; S. cerevisiae Candida pump triplex, Nile Red efflux; 0.44% of 330,000 active; AID 485275; inhibition, % at 10 µM;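 active means plate passing quality check with inhibition over a set limit, or well fluorescence over plate mean plus 4 SD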;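 further: Nile Red retained in pooled yeast measured as flow cytometry median fluorescence; higher means more Nile Red kept so more efflux inhibition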
# SKN-1 inh: inhibitors of C. elegans SKN-1; C. elegans VP596 Pgst-4::GFP/RFP ratio, acrylamide-induced, 24 h; inhibition, % at 21.8 µM; 0.49% of 360,000 active;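 active means interference check ratio from 0.5 to 1.5 plus GFP to RFP signal ratio inhibition reaching or exceeding a fixed threshold, cut at about 30% in these data, passing the limit was not always enough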
# Mot1-301 SUMO: blocks SUMOylation pathway, rescuing yeast Mot1-301 growth | S. cerevisiae Mot1-301 growth rescue, ATP luminescence, 38.5C; percent above DMSO median, 100 means doubled | 1% of 320,000 active | growth rescue, % at 18.8 µM | AID 2716;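 active means every valid replicate shows activation above 250% relative to neutral control wells; inactive means the rest, any valid replicate at or below 250%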
# Cmpd fluor yeast: compound fluorescence in yeast efflux pump counter-screen; fluorescence ratio to DMSO, % at 10 µM; shares compounds with Efflux pump inh; AID 588517; 4% of 1,700 active; S. cerevisiae AD/pABC3, flow cytometry;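 active means fluorescence ratio to DMSO above its plate's cutoff, the plate mean ratio plus 5 SD, cut at about 210% in these data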;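 further: unstained yeast with no Nile Red so the signal is compound autofluorescence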
# Mdr1 pump inh: inhibitors of Candida albicans Mdr1 efflux pump; shares compounds with Efflux pump inh; S. cerevisiae AD/CaMDR1, Nile Red efflux, flow cytometry; inhibition, % at 10 µM; 1% of 1,700 active; AID 588518; in the data active means inhibition above about 26%;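 further: higher means more Nile Red retained so more efflux inhibition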
# Cdr2 pump inh: inhibitors of Candida albicans Cdr2 efflux pump; shares compounds with Efflux pump inh; S. cerevisiae AD/CaCDR2, Nile Red retention, flow cytometry; Nile Red retention ratio vs DMSO, % at 10 µM; 4% of 1,700 active; AID 588520; in the data active means Nile Red retention ratio vs DMSO above about 190%;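 further: higher ratio means more blocking of Cdr2 efflux of the dye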
# Cdr1 pump inh: blocks the Candida albicans Cdr1 efflux pump in yeast. S. cerevisiae AD/CaCDR1, Nile Red efflux, flow cytometry. inhibition, % at 10 µM. 1% of 1,700 active. shares compounds with Efflux pump inh;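 active means inhibition above the screen-wide mean plus twice its standard deviation, cut at about 32% in these data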
# A number is an active result; – = inactive; · = no result shown; + = active, no number. Shown are actives, neighbours in structure and some others; about 2.2% of the full set was active somewhere.
SMILES,HGIII-sPLA2 inh,Efflux pump inh,SKN-1 inh,Mot1-301 SUMO,Cmpd fluor yeast,Mdr1 pump inh,Cdr2 pump inh,Cdr1 pump inh
CCCc1cnc(Nc2nc(C(N)Cc3ccc(C(F)(F)F)cc3)cs2)nc1 (configuration not stated),–,·,–,·,·,·,·,·
O=C(CSc1ccccc1F)Nc1ccc(N2CCOCC2)cc1,–,0.8,–,–,–,–,–,–
Cc1nn(C)cc1/C=N\NC(=O)c1csc2c1CCCC2,–,7.4,–,–,–,–,–,–
N#Cc1cc([N+](=O)[O-])ccc1NCCc1ccccn1,–,3.5,–,–,–,–,–,–
O=C(COC(=O)c1c(Cl)cccc1Cl)NCC1CCCO1 (configuration not stated),–,9.0,–,–,–,–,–,–
S=C(Nc1ccc(Cl)cc1Cl)N1CCCCC1,–,16,–,–,–,–,–,–
CCOC(=O)c1nn(-c2ccc(OCC)cc2)c(C)c1C(C)=O,–,1.8,–,–,–,–,–,–
Cc1ccc([N+](=O)[O-])cc1S(=O)(=O)Nc1cccc(-c2ccc(N3CCCC3)nn2)c1,–,0.4,–,–,–,–,–,–
CCOc1ccc(-c2c(C(=O)N/N=C/c3ccccc3)nnn2-c2nonc2N)cc1,–,–,–,–,–,–,–,–
CCn1c(SC(C)C(=O)NC2CCCC2)nc2cc(S(N)(=O)=O)ccc21 (configuration not stated),–,–,–,–,·,·,·,·
O=C(O)CC(NCc1ccco1)C(=O)OCC1CCCO1 (configuration not stated),–,0.7,–,–,–,–,–,–
COc1ccc(-c2coc3c(C(=O)NCC4CCOCC4)cccc23)c(C)c1,–,·,–,·,·,·,·,·
COC(=O)c1cc2c(c3c4cc(C)ccc4n(S(=O)(=O)c4ccc(OC)cc4)c13)C(=O)N(Cc1ccccc1)C2,–,·,·,·,·,·,·,·
O=C1NC(=S)S/C1=C\c1ccc(SCc2ccccc2)o1,–,4.5,–,–,–,–,187,–
Nc1n[nH]c(-c2ccc(F)cc2)n1,–,–,–,–,·,·,·,·
COc1ccccc1CNC(=O)COc1ccccc1OC,–,1.0,–,–,–,–,–,–
O=C(CNC(=O)c1cccs1)OCC(=O)c1ccccc1Cl,–,–,–,–,·,·,·,·
COC(=O)[C@]12C[C@H](CC(=O)NCC34CC5CC(CC(C5)C3)C4)C(=O)N(Cc3ccccc3)C1=C[C@H](C(C)(C)C)O[C@@H]2C,–,·,·,·,·,·,·,·
CC(=O)Nc1sc2c(c1C(c1ccc(Cl)cc1)N1CCOCC1)CCCC2 (configuration not stated),–,1.5,–,–,–,–,–,–
COc1cccc(NC(=S)N2CCc3cc(OC)c(OC)cc3C2)c1,–,–,–,–,–,–,–,–
COc1ccccc1N1CCN(CC(=O)Nc2ccc(-n3cnnn3)cc2)CC1,–,0.9,–,–,–,–,–,–
Cc1ccccc1NC(=O)C(=O)NCC1CCCN1S(=O)(=O)c1cccs1 (configuration not stated),–,–,–,–,·,·,·,·
O=C(CN1CCN(C(=O)N2CCOCC2)CC1)Nc1ccc(Br)cc1,–,17,–,–,–,–,–,–
COc1ccccc1-c1sc2ccccc2c1-c1ccc(OCCN2CCCCC2)cc1,·,40,–,·,–,–,–,–
Cc1ccc(C)c(N2CCN(S(=O)(=O)c3cc4c(cc3C)NC(=O)CO4)CC2)c1,–,–,–,–,·,·,·,·
SMILES,HGIII-sPLA2 inh,Efflux pump inh,SKN-1 inh,Mot1-301 SUMO,Cmpd fluor yeast,Mdr1 pump inh,Cdr2 pump inh,Cdr1 pump inh
CCn1c(=O)c2ccccc2n(Cc2ccc([N+](=O)[O-])cc2)c1=O,–,0.6,–,–,–,–,–,–
CCN1C(=O)c2cccc3c(S(=O)(=O)N(C(=O)c4ccncc4)c4ccc(OC)cc4)ccc1c23,–,–,–,–,·,·,·,·
Cc1ccc(NC(=O)COc2ccc(N(C)S(=O)(=O)c3ccc(F)cc3)cc2)cc1,–,0.8,–,–,–,–,–,–
CN(C)C(=S)SCC(=O)Nc1ccc(Cl)cc1Cl,–,15,–,–,–,–,–,–
COc1cc2c(cc1OC)CN(c1nc(CN3CCOCC3)nc3sc4c(c13)CCC(C)C4)CC2 (configuration not stated),–,98,–,–,–,–,–,82
COc1ccc(NC(=O)Cc2nnc(SCC(=O)Nc3ccc(F)cc3)n2C)cc1,–,–,–,–,·,·,·,·
Cc1cc(C(=O)N/N=C/c2cccc([N+](=O)[O-])c2)c2ccccc2n1,–,8.3,–,–,845,60,–,–
CC(=O)O[C@@H]1C=C[C@@H](C#Cc2ccc(C(C)(C)C)cc2)O[C@@H]1COC(=O)NC(C)C,–,·,·,·,·,·,·,·
COc1ccc(CNCCC(c2ccc(F)cc2)c2ccc(OC)cc2)cc1 (configuration not stated),–,10,–,–,–,–,–,–
CC1CCCCN1CCNC(=O)c1ccc2c(c1)N(Cc1ccccc1F)C(=O)c1ccccc1S2=O (configuration not stated),–,–,–,–,·,·,·,·
CC1CCN(c2ccc(C(=O)O)cc2NS(=O)(=O)c2cccc3cccnc23)CC1,–,·,·,·,·,·,·,·
NC1=NC[C@@H](Cc2ccc(O)cc2)N1CCc1cc(C(F)(F)F)cc(C(F)(F)F)c1,–,–,–,–,·,·,·,·
CCn1c2ccccc2c2cc(NC(=O)C(C)OC(=O)c3ccc(NC(=O)CC#N)cc3)ccc21 (configuration not stated),–,0.4,–,–,–,–,–,–
C/C(=N\NC(=S)NC(C)C)c1ccccc1,–,–,–,–,·,·,·,·
COC(=O)c1c(NC(=O)COC(=O)c2ccc(Cl)nc2)sc(C)c1C,–,–,–,–,·,·,·,·
O=C(CSc1nnc(Cc2cccs2)n1-c1ccccc1)Nc1ccc2c(c1)OCCO2,–,–,–,–,–,–,–,–
CCN(CCn1cccn1)C(=O)CC1C(=O)NCCN1CCc1ccccc1 (configuration not stated),–,–,–,–,·,·,·,·
CCCSc1cc(N2CCN(C)CC2)nc(-c2ccc(OC)cc2)n1,–,–,–,·,–,–,–,–
Cc1cnc(C(=O)NC2CC(C)(C)Cc3c2cnn3-c2ccccc2)cn1 (configuration not stated),–,–,–,–,–,–,–,–
